# System: LIMK2
# Conditions: concentration: 1 μM, replicates: in singlicate; n = 1
# 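Note: KINOMEscan kinase panel screen.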
row,Structure (SMILES),%Inh
1,Nc1ncnc2c1nc(-c1ccccc1)n2-c1ccccc1 [SKF-97293],2%
2,CC(=O)Nc1nc2cnc(Nc3cc(NC(=O)c4cccc(C5(C#N)CC5)c4Cl)ccc3C)nc2s1,0%
3,c1ccc(Oc2ccc(Nc3ccnc4cc(-c5ccc(CNCCN6CCOCC6)o5)ccc34)cc2)nc1 [GW567145],0%
4,Cn1cc(-c2[nH]c3cc(NC(=O)[C@H](N)C4CCCCC4)cc4c3c2C=NNC4=O)cn1,96.6%
5,CC(C)c1nc(-c2cccc(NS(=O)(=O)c3c(F)cccc3F)c2F)c(-c2ccnc(Nc3ccc(N4CCOCC4)nc3)n2)s1 [GSK2008607],100%
6,COc1cc(Nc2nccc(-c3c(-c4cccc(NC(=O)c5c(F)cccc5F)c4)nn4ccccc34)n2)cc(OC)c1OC [GSK323521],12%
7,COc1cc(Nc2nccc(N3CCC(NC(=O)c4cc5ccccc5s4)C3)n2)cc(OC)c1OC (stereo not shown) [GSK1379760],24%
8,Fc1ccc(-c2ncn(C3CCNCC3)c2-c2ccnc(Oc3ccc(-c4ccccc4)cc3)n2)cc1 [SB-245391],0%
9,COc1cc2c(cc1OCCN1CCNCC1)ncc1c3ccc(C#N)cc3[nH]c21,0%
10,Cl.Cl.NCC(NCc1ccc(-c2ccnc3[nH]ccc23)s1)c1ccccc1 (stereo not shown) [GSK1321565],20%
11,O=c1[nH]cc(-c2ccc(N3CCOCC3)cc2)c2sc(-c3cn[nH]c3)cc12 [GSK2276055],0%
12,O=C(Nc1cccc(-c2nn3ccccc3c2-c2ccnc(Nc3cccc(F)c3)n2)c1)c1c(F)ccc(F)c1Cl [GSK357952],0%
13,COC(=O)Nc1nc2cc(Oc3ccc(NC(=O)Nc4cc(C(F)(F)F)ccc4F)cn3)ccc2[nH]1.Cl.Cl [GW681170],0%
14,COCCOCCOc1cc2ncc3c4ccc(C#N)cc4[nH]c3c2cc1OC,1%
15,c1ccc(-c2n[nH]cc2Nc2ccnc3ccccc23)nc1 [GW694077],13%
16,C[C@@H](Oc1cc(-n2cnc3cc(-c4ccnc(NCCS(C)(=O)=O)c4)ccc32)sc1C(N)=O)c1ccccc1Cl [GSK907232],4%
17,CN1CCN(CCCNc2nccc(-c3c(-c4ccc(F)cc4)nn4cc(C(F)(F)F)ccc34)n2)CC1 [GW621581],0%
18,Oc1cc(Nc2ccnc3cc(I)ccc23)ccc1F [GW552771],0%
19,COc1ccc(-c2coc3ccc(-c4nnc(SCc5ccc(OC)c(C(F)(F)F)c5)o4)cc23)cc1,12%

row,Structure (SMILES),%Inh
1,Cl.c1ccc(-c2ccc3c(Nc4ccc5[nH]ncc5c4)ccnc3c2)nc1 [GW440137],23%
2,COc1ccc(CNC(=O)NC2CCN(c3ccnc(Nc4ccc(F)cc4)n3)CC2)cc1 [GSK1379788],0%
3,Cn1cc(-c2ccc3c(c2)CCN3C(=O)Cc2cccc(Cl)c2)c2c(N)ncnc21 [GSK2606590],52%
4,Cl.NC(=O)c1cccc(Nc2nccc(Nc3ccc(Oc4c(Cl)cccc4Cl)c(Cl)c3)n2)c1 [GW659009],0%
5,Cc1ccc(F)c(C(=O)Nc2cccc(-c3nn4ccccc4c3-c3ccnc(Nc4cccc(F)c4)n3)c2)c1F [GSK361061],15%
6,Cc1occc1-c1ncc(OC[C@@H](N)Cc2c[nH]c3ccccc23)cc1-c1ccc2[nH]nc(C)c2c1.O=C(O)C(F)(F)F [GSK682037],0%
7,Cc1cccc(Nc2nc(N[C@H]3CCNC3)ncc2C(N)=O)c1.Cl [GSK2197149],0%
8,CN(c1ccc(NC(=O)Nc2cc(C(F)(F)F)ccc2F)cc1)c1ccnc(Nc2ccc(S(N)(=O)=O)cc2)n1 [GW809893],84%
9,CNC(=O)c1ccccc1Nc1nc(Nc2ccc(N3CCOCC3)cc2)ncc1Cl.Cl [GSK1576028],30%
10,Cl.Cl.NCC(NC(=O)c1cc(-c2ccccc2)c(-c2ccnc3[nH]ccc23)s1)c1ccccc1 (stereo not shown) [GSK1321561],0%
11,NCCCC(NC(=O)c1cc(Br)c(-c2ccnc3[nH]ccc23)s1)c1ccccc1.O=C(O)C(F)(F)F.O=C(O)C(F)(F)F (stereo not shown) [GSK1287544],6%
12,O=C(Nc1cccc(Oc2ccc3nc(NC(=O)C4CC4)cn3n2)c1)c1ccccc1C(F)(F)F,7%
13,Nc1n[nH]c2cnc(-c3ccccc3)cc12 [SB-642124],1%
14,CN1CCN(Cc2cccc(-c3ccc4c(Nc5ccc(Oc6ccccc6)cc5)ccnc4c3)c2)CC1 [GW578342],0%
15,Nc1ncc(-c2cccnc2)c2scc(-c3ccc4c(c3)CCN4C(=O)Cc3ccccc3)c12 [GSK683281],36%
16,O=C(Nc1cccc(-c2nn3ncccc3c2-c2ccnc(Nc3ccccc3)n2)c1)c1c(F)cccc1F [GSK198271],0%
17,Cl.c1ccc(-c2ccc3c(Nc4ccc5[nH]ccc5c4)ccnc3c2)nc1 [GW440138],0%
18,Cc1ccc(C(=O)Nc2ccc(Nc3ccnc4cc(-c5nccs5)ccc34)cc2O)cc1.Cl [GW494702],0%

# — article PMC5540273 (PLoS ONE, 2017)
